Here are results for 107 molecules from ChEMBL document CHEMBL3988442, “University of Dundee, Small-Polar-MMV Screening Library” (2021).

About 13,000 (27%) of roughly 48,000 compounds showed an effect of 50% or more. The list shows a part of the results.

The assay has as its system Wolbachia pipientis. Description: Anti-Wolbachia Cell-Based Screen. In kind it is functional. The settings on record: 5 µM. On the set-up: scale not given: in the data most compounds retested in dose-response had high values.
On to `CNCCN1C(=O)CC[C@H]2CN(c3ncc(F)cn3)CC[C@H]21`, for which the “Percent Effect” value was determined as -2.163%. For `CN(Cc1csc(-c2cccs2)n1)CC(O)CO` (configuration not stated), the “Percent Effect” value was determined as 2.949%. The figure for `CC(=O)N(C)c1nc(Cn2nnnc2C(C)(C)C)cs1` is 75.49%; for `NCc1ccc(Oc2cccc(Cl)c2Cl)nc1` it is 4.271%; for `CC(C)N1CCC(C(=O)N[C@H](C(=O)O)c2cccc(F)c2F)CC1` it is 23.96%.

`CN(C)C[C@@H]1CCC[C@@H]2CN(c3cccnc3)C[C@@H]21.O=C(O)C(F)(F)F`: the “Percent Effect” value is 5.573%. The figure for `CCc1n[nH]c(C2CN(CC(=O)NCCc3ccsc3)CCO2)n1` (configuration not stated) is -8.362%; for `Cc1ccc(OCC(=O)NC2CC2)nc1` it is -4.219%; for `CN1CCCc2cc(NC(=O)N3CCOC(C(N)=O)C3)ccc21` (configuration not stated) it is -7.642%. As to `COc1ccccc1CCNC(=O)CN1CCCC1c1noc(C)n1` (configuration not stated), the “Percent Effect” value is listed as -5.748%. The figure for `Cc1cnn(C2CCCN(C(=O)c3ccc(C(N)=O)cn3)C2)c1` (configuration not stated) is 85.91%; for `CN(C)c1cc(C(F)(F)F)nc(N2CCCC2c2ccccn2)n1` (configuration not stated) it is 96.36%; for `COc1cc(C(=O)NCCS(=O)(=O)N(C)C)c2ccccc2n1` it is 5.496%. `Clc1ccccc1-c1nnc(CSCCN2CCOCC2)o1`: the “Percent Effect” value was -8.486%. The figure for `Oc1nc(-c2cnccn2)nc2c1CCN(Cc1ccccn1)C2` is 89.8%; for `N#CC1(NC(=O)CNCCn2cccn2)CCCCC1` it is 0.8723%. The value for `CC(=O)N1CCCCC1c1cc(CO)[nH]n1` (configuration not stated) was -3.311%; that for `CS(=O)(=O)N1Cc2ccccc2CC2(CCN(Cc3ccncc3)C2)C1` (configuration not stated) was 115%. The figure for `CCOC(=O)CCC(=O)N1CCC(Oc2ncccc2Cl)CC1` is 1.106%; for `CC(C(=O)N1CCCN(c2ncccc2C#N)CC1)n1ccnc1` (configuration not stated) it is 9.037%; for `CN(CC(F)(F)F)C(=O)C1CSCN1C(=O)OC(C)(C)C` (configuration not stated) it is 6.249%. As to `CC(C)CC1SCC(=O)Nc2c1cnn2-c1ccc(F)cc1` (configuration not stated), the “Percent Effect” value is given as 52.58%. Regarding `Cc1cccc(OC2CCN(c3ccc(C#N)cn3)CC2)n1`, the “Percent Effect” value is -50.95%. Turning to `O=C(C1CCOC1)N1CCN(CCn2cccn2)c2ncccc2C1.O=C(O)C(F)(F)F` (configuration not stated), the “Percent Effect” value came to 122%. The value for `Cc1cccc(C)c1-n1nnnc1C1(NCc2ccco2)CCCC1` was 75.79%; that for `Fc1ccc(OC2CCN(CCn3cncn3)CC2)cc1` was 1.97%. As to `CC(C)C(=O)N1CCN(CC(O)c2cc(Cl)ccc2Cl)CC1` (configuration not stated), the “Percent Effect” value came out at 10.47%. Turning to `COCCN(C)CCN1CC2(CCN(C3CCOCC3)CC2)OC1=O`, the “Percent Effect” value is on record as -18.87%. The value for `COC(=O)c1ccc(Cl)c(NS(=O)(=O)c2cn(C)cn2)c1` was 1.86%. `Cc1cnn(CCNCc2c(C)nn(-c3ccccc3)c2C)c1`: the “Percent Effect” value was 2.27%. `COCCC1(C(=O)O)CCCN(Cc2cc3c(cc2C)OCO3)C1` (configuration not stated): the “Percent Effect” value is reported as 0.3642%. The figure for `COc1ccc2c(ccn2CCC(=O)Nc2n[nH]c(CC(C)C)n2)c1` is 106.4%. The figure for `Cc1nc(CN(C)S(=O)(=O)c2ccc(F)cc2Br)no1` is -1.638%; for `COCCOc1ccnc(-c2noc([C@@H]3CCCN3C)n2)c1` it is -6.49%. The value for `O=C1NCc2ccccc2CC12CCCN(CCCc1ccccc1)C2` (configuration not stated) was 107.4%; that for `CCc1nnc2n1CCN(Cc1nc(-c3ccoc3)no1)C2` was -0.9507%; that for `O=C(O)C(F)(F)F.c1ccc(CCNCC2Cn3nncc3CO2)cc1` (configuration not stated) was -6.101%. Take `CS(=O)(=O)NC[C@]12COC[C@H]1CN(C(=O)c1cnccn1)C2`: the “Percent Effect” value is given as -1.744%. The value for `CC(Sc1nnc(C2CC2)n1CC(N)=O)c1ccc(Cl)cc1` (configuration not stated) was 0.3539%; that for `CN(C)c1ncnc2c1CCN(S(=O)(=O)c1cccc(Cl)c1Cl)C2` was -2.011%; that for `CCOC[C@]12COC[C@H]1CN(Cc1ccc3c(c1)OCO3)C2.O=C(O)C(F)(F)F` was 94.03%. Regarding `COCCNC(=O)c1cccnc1Oc1ccc(Cl)cc1`, the “Percent Effect” value stood at 115.3%. The value for `OCC1(O)CCCN(Cc2ccccc2OCCc2ccccc2)CC1` (configuration not stated) was 13.11%; that for `CS(=O)(=O)Cc1cccc(C(=O)NCC2Cc3ccccc3O2)c1` (configuration not stated) was -6.812%. Regarding `Cc1occc1C(=O)N1CCC(C(O)c2ccc(F)cc2)CC1` (configuration not stated), the “Percent Effect” value came out at -2.674%. For `O=C(Cc1ccccn1)N1CCC2(CC1)[C@H](O)C[C@@H]2O`, the “Percent Effect” value is recorded as 131.3%. The figure for `CC(C)C(=O)NCCC(=O)N1CCN(c2ccccn2)CC1` is 125.4%; for `OCCOCc1n[nH]c2c1CN(Cc1cccs1)C2` it is -8.945%. Consider `CC1N(C)C(=O)COC12CCN(Cc1ccsc1)CC2.O=C(O)C(F)(F)F` (configuration not stated), for which the “Percent Effect” value is given as -20.67%. Take `CCNC(=O)C1CCCN(c2cccc(C(F)(F)F)n2)C1` (configuration not stated): the “Percent Effect” value is 5.494%. The figure for `CN(Cc1ccccc1)C(=O)CCN1C[C@H](C2CC2)[C@@H](N(C)C)C1` is 117.2%. Take `CC1CN(C)c2ccccc2CN1C(=O)c1ccncc1F` (configuration not stated): the “Percent Effect” value is -16.77%. The value for `Cc1ccc(-c2ncc(CNc3cnccc3CO)s2)o1` was 8.317%; that for `CCCN1CCN(S(=O)(=O)c2ncn(C)c2Cl)CC1` was 1.683%. The value for `CN(C)C(=O)C1CCc2nnc(CNC(=O)c3ccc(Cl)cc3Cl)n21` (configuration not stated) was 114.2%; that for `Cc1ccc(OCC(=O)NS(=O)(=O)c2cccnc2)cc1C` was -7.985%; that for `Cc1ccnc(C(=O)N2C[C@@H]3CN(S(C)(=O)=O)CCO[C@@H]3C2)c1.O=C(O)C(F)(F)F` was -16.56%. The value for `Cc1n[nH]c(C)c1CC(=O)N1CCC2(CC1)CN(C)CCN2C` was -2.947%; that for `COc1ccc2cc(C(=O)N3CCCCC3Cn3cccn3)[nH]c2c1` (configuration not stated) was -2.712%; that for `Cc1cc(C(N)=O)ccc1NC(=O)c1nc(N2CCCCC2)ncc1Cl` was -13.62%.

Take `CC1(C)COCCN1C(=O)Cc1csc(Cc2ccccn2)n1`: the “Percent Effect” value is recorded as -7.387%. In the case of `COc1cccc(CNC2CCCOc3cc(C)ccc32)n1` (configuration not stated), the “Percent Effect” value is recorded as -12.28%.

With `C[C@@H]1CN(S(=O)(=O)N2CCCC2)C[C@@]1(O)C1CC1`, the “Percent Effect” value was -6.629%. With `O=C(NCC1CCCCO1)c1ccc(-c2cccs2)[nH]c1=O` (configuration not stated), the “Percent Effect” value was determined as 23.71%. On to `CC(C)c1n[nH]c(C2CN(CCc3cccs3)CCO2)n1` (configuration not stated), for which the “Percent Effect” value stood at 96.38%.

Turning to `CCOCc1nn(C)c2c1CN(CCO)CC2`, the “Percent Effect” value was 105.8%. As for `Cc1oc(C)c(C(=O)NCc2cccnc2N(C)C)c1C`, the “Percent Effect” value is given as -9.408%. The figure for `Cc1nnc(CN(Cc2cccc(Br)c2)C2CC2)o1` is -10%; for `CNC(=O)C1(Cc2cc(C(C)C)no2)CCN(Cc2ccccn2)C1` (configuration not stated) it is 108.3%; for `Cc1ccc(N2Cc3cnn(C)c3C(COCC3CC3)C2)nn1.O=C(O)C(F)(F)F.O=C(O)C(F)(F)F` (configuration not stated) it is 105.5%. The figure for `CCNC(=O)N1C[C@@H]2OCC(=O)N(C)[C@@H]2C1` is -7.352%; for `CNC(=O)c1cccc(C2CNCCN2C(=O)c2cccc(F)c2)c1.Cl` (configuration not stated) it is 87.98%. On to `CCN(C(=O)c1cc2c([nH]c1=O)CCCC2=O)C1CCCCC1`, for which the “Percent Effect” value worked out at 14.13%.

On to `CCOCC1c2c(cnn2CC2CC2)CCN1C(=O)c1ccncn1.O=C(O)C(F)(F)F` (configuration not stated), for which the “Percent Effect” value is -2.874%. Take `CC(C#N)(NC(=O)COc1ccccc1Br)C1CC1` (configuration not stated): the “Percent Effect” value was determined as 18.27%.

Regarding `O=C(Nc1nncs1)NC1CCOc2ccccc21` (configuration not stated), the “Percent Effect” value is 13.17%. The figure for `CCc1nc(C2CCCN(C(=O)NC(C)C)C2)no1` (configuration not stated) is 123.4%; for `CCCn1ncc(CN(Cc2cccnc2)Cc2ccsc2)c1C` it is -8.215%; for `CS(=O)(=O)N1CCC(c2nccn2Cc2ccccn2)CC1` it is 3.46%. The figure for `NC(=O)CCS(=O)(=O)Cc1ccc(OCC(F)(F)F)cc1` is -2.639%.

Consider `Cc1cccc(N2CCN(C(=O)c3c(C)nn(C)c3C)CC2)c1C`, for which the “Percent Effect” value was 34.44%.

For the molecule `CC(C(=O)Nc1cnn(CC(N)=O)c1)c1ccc(Cl)s1` (configuration not stated), the “Percent Effect” value is reported as -7.657%. On to `CCc1nc(C2CCCN2C(=O)CCCOc2cccc(F)c2)no1` (configuration not stated), for which the “Percent Effect” value is -10.09%. As for `Cc1occc1C(=O)N1CCc2c(CNS(C)(=O)=O)cncc2C1.Cl`, the “Percent Effect” value was 99.94%. Consider `CCc1nc(CN(C)C2CCN(CCCOc3ccccc3)C2)no1` (configuration not stated), for which the “Percent Effect” value stood at 76.47%. Regarding `Cc1ccccc1CCNC(=O)N1CCCC(c2nncn2C)C1` (configuration not stated), the “Percent Effect” value amounted to 7.468%. With `Cc1cccc(CNC(=O)CC2CCN(Cc3ccccn3)CC2)n1`, the “Percent Effect” value is recorded as 99.8%.

`CN(C)S(=O)(=O)NCC(O)c1cc2ccccc2s1` (configuration not stated): the “Percent Effect” value is recorded as -1.975%. Regarding `c1ccc(-c2nnc3ccc(N4CCC5(CCOC5)C4)nn23)cc1` (configuration not stated), the “Percent Effect” value was -13.9%.

Take `Cc1noc(C)c1CCCNC(=O)Nc1ccc2c(c1)CC(=O)N2`: the “Percent Effect” value is reported as -4.957%.

Consider `COC1CCN(S(=O)(=O)N2C[C@H](c3ccccc3)[C@@H](N)C2)CC1`, for which the “Percent Effect” value is -9.837%.

In the case of `Cn1cc(-c2ncc3c(c2C(=O)O)CCN(CC2CCOC2)C3)cn1` (configuration not stated), the “Percent Effect” value was found to be 111.7%. The value for `Cc1nc(C2CCCN2C(=O)CCCOc2ccccc2C)no1` (configuration not stated) was 3.026%; that for `CN(C)S(=O)(=O)NC(=O)CC(c1ccccc1)C(F)(F)F` (configuration not stated) was -3.128%. As to `CCCc1cc(=O)[nH]c2nnc(SCC(=O)OC)n12`, the “Percent Effect” value turned out to be 10.3%. The value for `CCNc1ncc(CN2C[C@@H](C(=O)O)[C@H](C3CC3)C2)cn1` was -13.99%; that for `Cc1ccc(C)c(OCCN(C)C(=O)C2CCCN2C(N)=O)c1C` (configuration not stated) was -6.745%. Regarding `Cn1ccc(N2CCCC(NC(=O)c3ccc(Cl)o3)C2=O)n1` (configuration not stated), the “Percent Effect” value was -25.47%. On to `CC(NC(=O)NCCCn1cncn1)c1ccccc1Cl` (configuration not stated), for which the “Percent Effect” value was -1.417%. The figure for `CN(CC(=O)NC(Cc1ccsc1)c1cccnc1)Cc1ccccn1.Cl` (configuration not stated) is 89.62%; for `Cc1nn(C)c(C)c1S(=O)(=O)NCC1(C(N)=O)CCOCC1` it is 87.99%; for `COc1cccc(-c2cc(NCC(=O)O)nc3[nH]ccc23)n1` it is -3.915%. `CC(C)Cc1cc(CNc2nc(-c3cccnc3)nc3c2CNC3)no1`: the “Percent Effect” value came to 13.84%. The value for `CNC(=O)N1CCC2(CC1)CNc1ccc(F)cc12.Cl` was 2.564%. The value for `CCc1nc(CNC(=O)Nc2nc(COC)cs2)cs1` was -11.4%. Regarding `Cc1nc(CN(C)Cc2csc(-c3cccs3)n2)co1`, the “Percent Effect” value is listed as -5.147%. The figure for `Cc1ccc(CNC(=O)CN2CCN(CC(O)C3CC3)CC2)cc1.Cl.Cl` (configuration not stated) is -4.273%.
